Reference: PubChem BioAssay (Tox21)
Records with an inconclusive call do not appear. A number with no mark means an inactive call. The source made the active and inactive calls. The call rests on the fitted dose curve; in most records, active means well fitted activation curve with a large enough effect in the repeat runs; inconclusive means weak or mixed curves; inactive means flat fitted curve, though single readings scatter.

Test: A CellTox Green Cytotoxicity Assay to monitor cytotoxicity in HEK293 cells - 24 hour (AID 1224875); further: nearly all actives have a fitted effect of over 45% in size
Settings: CellTox Green fluorescence; series mostly up to 76.8 µM; activity change: at the top concentration
Excerpt: National Center for Advancing Translational Sciences [NCATS]
NIH Chemical Genomics Center [NCGC]
U.S. Environmental Protection Agency [EPA]
National Institutes of Environmental Health Sciences [NIEHS]
National Toxicology Program [NTP]
Cell-based models are critical for drug discovery. Determining the natural cytotoxic effects resulting from test compounds is an essential research activity. A CellTox Green Cytotoxicity Assay to monitor cytotoxicity in real time of continues cell culture during 40 hours of the compound treatment was used to screen Tox21 10K library compounds in Hek293 cells. CellTox Green Cytotoxicity Assay is a nonlytic, homogeneous, biofluorescent method to measure cytotoxicity in cell culture after experimental manipulation. The assay system uses a proprietary asymmetric cyanine dye that is excluded from viable cells but preferentially stains the dead cell's DNA. […] Viable cells produce no appreciable increases in fluorescence. Therefore, the fluorescence signal produced by the binding interaction with dead cell DNA is proportional to cytotoxicity.
The mixture of Hek293 cell suspension and reagents were dispensed at 600cells/6 ul/well in 1536-well tissue culture treated black solid bottom plates using a Multidrop dispenser. After the assay plates were incubated at a 37 C/5% CO2 incubator for 5 hours, 23 nL of compounds dissolved in DMSO, positive and negative controls was transferred to the assay plate by a pintool work station. The plates were incubated at 37 C for 40 hours. The fluorescence intensity were measured at 0h, 8h, 16h, 24h, 32h and 40h time points using ViewLux plate reader during compound treatment.
On the % scale 0 is the no-effect control and ±100 the full control effect; potency means the concentration at half of the fitted maximal effect.

| Compound | Potency | activity change |
| --- | --- | --- |
| Cc1c2ccccc2c(C)c2c1ccc1ccccc12 | 49 µM (active) |  |
| c1ccc(SSc2ccccc2)cc1 |  | 4.78% |
| CCOC(=O)NNc1ccc(N(CC)CC(C)O)nn1 (stereo not given) |  | -11.4% [at 35.3 µM, hits give high values] |
| CCCCNS(=O)(=O)c1ccc(C)cc1 |  | -1.9% |
| O=C(O)c1ccc2cc(C(=O)O)ccc2c1 |  | -5.82% |
| CC(=O)Oc1cc2c(s1)CCN(C(C(=O)C1CC1)c1ccccc1F)C2 (stereo not given) |  | -2.69% [at 35.3 µM, hits give high values] |
| CCc1cccc(CC)c1NC(=O)CN(CC(=O)O)CC(=O)O |  | -18.6% [at 35.3 µM, hits give high values] |
| CCC(CC)(CC(=O)Nc1cccc(/C=C/c2nc(C3CCC3)cs2)c1)C(=O)O |  | 4.97% [at 35.3 µM, hits give high values] |
| Cc1ccc(C(=O)O)cc1 |  | 0.793% |
| C[Si](Cl)(c1ccccc1)c1ccccc1 |  | 28.3% |
| CCN1C(=O)c2ccccc2C1Nc1ccc(OCCN2CCCCC2)cc1 (stereo not given) |  | 0.894% [at 35.3 µM, hits give high values] |
| O[C@@H]([C@H](O)[C@H](O)CBr)[C@H](O)CBr |  | 14.2% |
| Cc1ccc(C(C)C)cc2c(C)ccc1-2 |  | 28.7% [at 35.3 µM, hits give high values] |
| CCCCCCCC |  | -7.93% |
| [Cl][Pt-2]([Cl])([Cl])[Cl] |  | -8.15% |
| Cc1ccc(O)c(N)c1 |  | -0.696% |
| CC(C)=CCNc1ncnc2c1ncn2[C@@H]1O[C@H](CO)[C@@H](O)[C@H]1O |  | -12.1% [at 35.3 µM, hits give high values] |
| CNC(=O)c1ccccc1Sc1ccc2c(/C=C/c3ccccn3)n[nH]c2c1 |  | 7.77% [at 35.3 µM, hits give high values] |
| CNc1ccc([N+](=O)[O-])cc1 |  | 0.094% |
| Cc1c(F)c(N2CCNC(C)C2)cc2c1c(=O)c(C(=O)O)cn2C1CC1 (stereo not given) |  | -10.7% [at 35.3 µM, hits give high values] |

| Compound | Potency | activity change |
| --- | --- | --- |
| C#Cc1ccc(-c2ccccc2F)cc1 |  | 0.723% [at 35.3 µM, hits give high values] |
| O=c1oc2cc(O)ccc2c2oc3cc(O)ccc3c12 |  | -6.71% |
| C=C(CC)C(=O)c1ccc(OCC(=O)O)c(Cl)c1Cl | inactive |  |
| CCCC(=O)OCOC(=O)C1=C(C)NC(C)=C(C(=O)OC)C1c1cccc(Cl)c1Cl (stereo not given) |  | -2.37% [at 35.3 µM, hits give high values] |
| COC(=O)c1ccccc1C |  | -18.1% |
| C#C[C@]1(OC(C)=O)CC[C@H]2[C@@H]3CCC4=C[C@@H](OC(C)=O)CC[C@@H]4[C@H]3CC[C@@]21C |  | 17.4% [at 35.3 µM, hits give high values] |
| CCCCCc1ccc(Cl)cc1 |  | -1.18% |
| CCCCC(CC)COC(=O)CCCCC(=O)OCc1ccccc1 (stereo not given) |  | -0.329% |
| CC(C(=O)O)c1ccc2c(c1)[nH]c1ccc(Cl)cc12 (stereo not given) |  | 5.67% [at 35.3 µM, hits give high values] |
| O=C(Nc1ccc2c(O)c(N=Nc3ccc(N=Nc4ccc(S(=O)(=O)O)cc4)cc3)c(S(=O)(=O)O)cc2c1)c1ccccc1 |  | -40.3% |
| CCCCCC(C)OC(=O)COc1ccc(Cl)c2cccnc12 (stereo not given) |  | 24.2% |
| Cc1c(C)c2c(c(C)c1O)CC[C@@](C)(CCC[C@H](C)CCC[C@H](C)CCCC(C)C)O2 |  | -14.2% |
| Nc1ccc(Oc2ccc(Cl)cc2)cc1 |  | 11% |
| Nc1ccc(C(=O)O)c(O)c1 |  | -2.49% [at 35.3 µM, hits give high values] |
| CCCCOC(=O)CO |  | 3.41% |
| COc1c(C)c2c(c(O)c1C/C=C(\C)CCC(=O)OCCN1CCOCC1)C(=O)OC2 |  | -1.07% [at 35.3 µM, hits give high values] |
| CCCCC/C=C\C/C=C\CCCCCCCC(=O)O | inactive |  |
| C=Cc1cccc(C)c1 |  | -0.0709% |
| CN(C)CCN1CCN(c2cccc(Cl)c2)C1=O |  | -6.57% [at 35.3 µM, hits give high values] |
| Cc1nc(-c2ccc(Cl)cc2)oc1COC(C)(C)C(=O)O |  | -8.36% [at 35.3 µM, hits give high values] |
